Assay results taken from the supplement of paper PMC6555819.

Legend:
Experiment in all cases: PBM binding z-score (relative to random genomic background probes); higher = stronger binding; sequences stand for … in GC…GCGATTGACAGCGTAGAATGAAGG
[1] = system: PPARg:RXRa DBDmut IVT, anti-RXR (DBD mutation: RXRa K156A/R161A, NR concentration 270 nM, RXRa partner concentration 90 nM)
How it was run: (§1)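 The probes on custom Agilent 4×180K protein-binding microarrays were double-stranded, with 34-nt variable regions bearing direct-repeat seeds, single-nucleotide variants, half-site ablations and random human genomic background sequences. Incubation lasted 1 h with ligand-free nuclear receptor dimers in PBS pH 7.4, 2% milk, 0.02% Triton X-100, 1 mM DTT, 0.2 mg/mL BSA and 0.4 mg/ml salmon testes DNA. Antibodies against each partner (one per run) detected bound dimers, and fluorescence scans were regression-normalized. Binding z-scores take the random background probes as reference.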

[2] = system: PPARg:RXRa IVT, anti-PPARg (NR concentration 270 nM, RXRa partner concentration 90 nM)
How it was run: as §1

[3] = system: PPARg DBDmut:RXRa IVT, anti-PPARg (DBD mutation: PPARg1 K132A/R137A, NR concentration 270 nM, RXRa partner concentration 90 nM)
How it was run: as §1

[4] = system: PPARg DBDmut IVT, anti-PPARg (DBD mutation: PPARg1 K132A/R137A, NR concentration 270 nM)
How it was run: as §1

[5] = system: PPARg homodimer (NR concentration 180 nM)
How it was run: as §1

[6] = system: PXR:RXRa (NR concentration 270 nM, RXRa partner concentration 90 nM)
How it was run: as §1

[7] = system: PXR homodimer (NR concentration 270 nM)
How it was run: as §1

[8] = system: RARa:RXR (NR concentration 270 nM, RXRa partner concentration 90 nM)
How it was run: as §1

[9] = system: RARa homodimer (NR concentration 270 nM)
How it was run: as §1

[10] = system: RARb:RXRa (NR concentration 270 nM, RXRa partner concentration 90 nM)
How it was run: as §1

Row | Sequence | PBM binding z-score [1] | PBM binding z-score [2] | PBM binding z-score [3] | PBM binding z-score [4] | PBM binding z-score [5] | PBM binding z-score [6] | PBM binding z-score [7] | PBM binding z-score [8] | PBM binding z-score [9] | PBM binding z-score [10]
1 | AGAATGAGGTTACCAAAGATAAGGGAAACGCTTG | 3.63 | 3.34 | 0.848 | 0.91 | 1.01 | 0.851 | 0.109 | 1.68 | 0.445 | 1.73
2 | CCGACTGGTGCATAAGGTTACCATAAGCCAGCCC | -0.572 | -0.302 | -0.529 | -1.4 | 0.502 | 0.475 | -0.018 | 1.18 | 0.243 | 0.928
3 | CCTATTAGTTGACCATAAAGGCAACCGAAGCTCG | 0.277 | 0.572 | 0.612 | 1.06 | 1.55 | 0.343 | 1.08 | 0.436 | 2.45 | 0.404
4 | CCTACTGGGCCATCAGGTCAGTGATATCAACGTT | 4.12 | 4.95 | -0.457 | 0.096 | 0.501 | 0.376 | -0.631 | 0.801 | -0.59 | 1.77
5 | ATCTCTAGGCAAAGATAGTTCAGTGAATGCAAAT | 0.0233 | 0.0871 | 0.389 | 0.566 | -0.0165 | -0.0478 | 0.35 | -0.456 | 0.524 | 0.211
6 | AGAAAGAGGGCACGCTGAGTTGATAGCAGAGTAG | 3.25 | 3.07 | 0.171 | -0.413 | 0.723 | 1.85 | -0.108 | 1.27 | -0.166 | 2.74
7 | TCAGACAGGCGAAGGTAACTCAGGTACGCAGTCG | 1.62 | -0.431 | -0.529 | -0.776 | -0.126 | 0.167 | -0.281 | 0.0245 | -0.553 | 0.0079
8 | ACAGACAGGTGATGAAGGTAAGTCAGGCTATCAT | 0.134 | 0.289 | 0.49 | -0.485 | -0.00799 | -0.348 | -0.234 | -0.203 | 0.26 | 0.27
9 | CGTCCACGGTCAATGCTAGGTCAGTGAAAGCATT | 0.573 | 1.02 | -0.899 | -1.45 | 0.415 | 0.201 | -0.388 | 1.17 | -0.504 | 3.16
10 | ATCTCTAGGTAACAAGTTCATTGAAAGAGAGGAC | 3.39 | 3.28 | 1.38 | 1.78 | 1.57 | 3.71 | 5.1 | 2.06 | 1.52 | 1.89
11 | TCTGCTAGGTCAACGATGGTCAGCTCATCTGCTA | 4 | 4.36 | 2.19 | -0.236 | 1.9 | 1.71 | -1.45 | 2.37 | -0.783 | 4.05
12 | GCGACTCGGGCAAAGCAGGTTACCATAAGGTTGG | 0.437 | 0.613 | -1.22 | -1.92 | -0.783 | -0.339 | -0.681 | 0.418 | -0.821 | 0.403
13 | TAGCCTAGGTCACTCAGGGGCCAGTATAGAAAGC | 1.65 | 3.3 | 0.795 | 0.141 | 1.5 | 1.73 | -0.391 | 3.07 | -0.348 | 3.99
14 | CTACCAAGGTGAACTAGGTCGTTGATTACTATTC | 3.53 | 3.8 | 0.391 | 0.182 | 0.824 | 1.4 | 0.424 | 1.61 | 0.0789 | 1.97
15 | CCAGACAAGTGAGAAGGTAACTCAGCCTCGATTA | 0.321 | -0.293 | -0.675 | -0.316 | 1.29 | -0.132 | 0.602 | 0.088 | 1.08 | 0.0534
16 | ACCTCTAGGTAACAAGTTCAGTGAAAGAGAGGAC | 3.28 | 2.07 | 0.823 | 0.266 | 0.609 | 1.57 | 1.32 | 0.59 | -0.291 | 1.51
17 | AGAATGAGGTTAAGATCAGGGCAACAGAATACAT | 2.97 | 3.28 | 1.36 | 0.923 | 1.05 | 2.34 | 0.694 | 2.78 | 0.44 | 2.45
18 | TGTGAAAGTTCAAAGGTAACGTAAGTATCCACAC | -0.131 | 3.37 | 1.69 | 1.46 | 2.73 | 5.64 | 4.19 | 6.09 | 1.81 | 4.74
19 | TCTTGTTGATCAAGCAGGTTAAGAAAGCCTGAGT | 1.34 | 0.182 | -0.406 | 0.392 | 0.2 | 0.29 | 0.159 | 0.176 | -0.0111 | 0.317
20 | CCAGACAGGTGAAAGGTAACTCAGTCTGGTACGC | 2.07 | 3.2 | 0.403 | -0.0766 | 1.36 | 0.838 | 0.027 | 1.99 | 0.208 | 1.4
21 | CCTAGTTGGTCAAGGTCAAACACGCTATAGGTAC | 2.18 | 3.37 | 0.444 | 1.42 | 3.34 | 4.48 | 3.25 | 4.41 | 2.79 | 4.19
22 | TTACCAAGGTGAAAGGTCGTGGATGCACGCCTTG | 3.06 | 5.11 | 0.851 | -0.117 | 2.21 | 4.12 | 0.543 | 6.44 | 0.268 | 3.33
23 | AGAACCAGGGCACGCTGAGTTGATAGCAGAGTAG | 4.22 | 3.95 | 0.0191 | -0.605 | -0.0465 | 0.357 | -0.341 | 0.14 | -0.234 | 1.34
24 | ATCTCTAGGTAACCAAATTCAGTGAATGCCGAAC | 3.66 | 2.72 | 0.888 | 0.995 | 0.658 | 0.0913 | 0.615 | 0.166 | 0.995 | 0.377
